# Experimental data published in PubChem BioAssay (EPA / NIEHS).
# Results filed as inconclusive are left out. Active and inactive are the calls of the source. The calls were made as follows, unless noted: active = hit-call score of the fitted dose curve at least 0.9, where 1 is the maximum; inconclusive = response in the unintended direction; inactive = score below 0.9.
# Columns and labels:
# [1] = ATG_M_32_XSP2: Attagene TRANS-FACTORIAL Multi-Species (XSP2) HepG2 Assay for M19 Transcription Factor (Internal Marker) (AID 2283826)
# Summary of the method: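 Transfected HepG2 (multiplexed GAL4-UAS reporters), 24 h chemical exposure, 3 nM 6-alpha-fluorotestosterone + 1.5 nM norgestrel added. RNA → oligo(dT) RT → PCR → 6-FAM primer extension → HpaI cut → CE. Fitted upward vs DMSO.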
# [2] = CCTE_Harrill_HTTr_Apoptosis_PRF_DMEM_12hr: (Pilot) CCTE's 12-hour Apoptosis Assessment for the High-Throughput Transcriptomics (HTTr) Platform, in MCF-7 cells cultured in phenol red-free DMEM + 10% charcoal-stripped fetal bovine serum, Harrill Lab (AID 2283985; active = hit-call score of the fitted dose curve at least 0.9, where 1 is the maximum; inactive = score below 0.9)
# Summary of the method: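 Caspase-3/7 activity by CellEvent Green high content imaging after 12 h compound exposure (eight concentrations) in MCF-7 grown in phenol red-free DMEM plus 10% charcoal-stripped serum; DMSO as baseline.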
# [3] = molecular target: rat Gamma-Aminobutyric Acid Type A Receptor BDZ, alpha 6 site (GABARa6), Gabra6 (gene 29708) (UniProt P30191); test: NVS_LGIC_rGABARa6: NovaScreen (NVS) Ligand-Gated Ion Channel Assay for rat Gamma-Aminobutyric Acid Type A Receptor BDZ, alpha 6 site (GABARa6) (AID 2283339)
# Summary of the method: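 Actives from a 25 uM duplicate screen were retested in concentration series (max 50 uM). Specific radioligand displacement from rat cerebellar membranes was counted by filter-based scintillation at 1 h; DMSO served as baseline.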
# [4] = molecular target: bovine Gamma-Aminobutyric Acid Type A Receptor BDZ, alpha 1 site (GABARa1), GABRA1 (gene 780973) (UniProt P08219); test: NVS_LGIC_bGABARa1: NovaScreen (NVS) Ligand-Gated Ion Channel Assay for bovine Gamma-Aminobutyric Acid Type A Receptor BDZ, alpha 1 site (GABARa1) (AID 2283321)
# Summary of the method: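 Bovine cortex membrane preparation, benzodiazepine site on GABA-A alpha1; specific radioligand displacement read after 0.75 h by filtration and scintillation. Screen at 25 uM, then singleton titrations up to 50 uM; DMSO baseline.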
# [5] = molecular target: Voltage-dependent N-type calcium channel subunit alpha-1B (Rattus norvegicus) (UniProt Q02294); test: NVS_IC_rCaChN: NovaScreen (NVS) Ion Channel Assay for rat Calcium Channel, Type N (CaChN) (AID 2283317)
# [6] = molecular target: rat Neurotensin Receptor (NTS), Ntsr1 (gene 366274) (UniProt P20789); test: NVS_GPCR_rNTS: NovaScreen (NVS) G Protein-Coupled Receptor Assay for rat Neurotensin Receptor (NTS) (AID 2283308)
# Summary of the method: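 Single-point duplicates at 25 uM, then concentration series to 50 uM max for hits, measured radioligand displacement on rat forebrain membrane preparations. Bound label counted by filtration scintillation at 1 h; signal loss relative to DMSO fitted.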
# [7] = molecular target: human Neonicotinoid receptor (NNR), CHRNA2 (gene 1135) (UniProt Q15822); test: NVS_LGIC_hNNR_NBungSens: NovaScreen (NVS) Ligand-Gated Ion Channel Assay for human Neonicotinoid receptor (NNR) (AID 2283313)
# Summary of the method: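 Compounds first screened in duplicate at 25 uM, then actives re-tested in single-replicate dose series up to 50 uM. Binding measured as displacement of specific radioligand from neuroblastoma membrane receptors after 2 h, scintillation read on filters.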
# [8] = molecular target: rat Oxytocin Receptor (OXT), Oxtr (gene 25342) (UniProt P70536); test: NVS_GPCR_rOXT: NovaScreen (NVS) G Protein-Coupled Receptor Assay for rat Oxytocin Receptor (OXT) (AID 2283330)
# Summary of the method: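 Binding to rat uterine membrane receptor was followed by scintillation counting of filter-trapped radioligand after 1 h. A 25 uM duplicate single-point screen preceded concentration series with a top of 50 uM. Signal loss was analysed relative to DMSO.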
# [9] = molecular target: bovine Estrogen Receptor (ER), ESR1 (gene 407238) (UniProt P49884); test: NVS_NR_bER: NovaScreen (NVS) Nuclear Receptor Binding Assay for bovine Estrogen Receptor (ER) (AID 2283345);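 also: actives lower the bound radioligand count which means they displace the ER ligand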
# Summary of the method: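 Cell-free radioligand binding with receptor from bovine uterine membranes, read by scintillation counting 18 h after dosing. Loss of specific binding was scored against DMSO; primary screen at 25 uM in duplicate, actives then run as concentration series.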
# [10] = molecular target: Estrogen receptor (Homo sapiens) (UniProt P03372); test: NVS_NR_hER: NovaScreen (NVS) Nuclear Receptor Binding Assay for human Estrogen Receptor (ER) (AID 2283348)
# Summary of the method: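 Cell-free MCF7-derived ER preparation, specific radioligand displaced by test compound, read by scintillation counting 18 h post-dosing. Duplicate single-point 25 uM screen, then concentration-response confirmation; DMSO baseline.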
# [11] = molecular target: mouse Estrogen Receptor alpha (Era), Esr1 (gene 13982) (UniProt P19785); test: NVS_NR_mERa: NovaScreen (NVS) Nuclear Receptor Binding Assay for mouse Estrogen Receptor alpha (Era) (AID 2283378)
# Summary of the method: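 Extracted mouse Era incubated with tritiated or iodinated radioligand plus test chemical, 18 h. Bound fraction separated on filters, counted by scintillation. DMSO = negative control/baseline; duplicate single-point at 25 uM, then concentration-response follow-up.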
# [12] = TOX21_p53_BLA_p3_viability: Viability Assessment in the Tox21 HCT-116 p53 Agonism Beta-lactamase Assay, Phase 3 (AID 2283593);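 also: cells exposed to compound for 16 h before reading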
# Summary of the method: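 Cellular ATP was quantified by CellTiter-Glo luminescence, read after 30 min at room temperature. Beforehand, HCT116 cells (4000/well) received compound 5 h post-seeding, 217-fold diluted from DMSO, then incubated 16 h at 37C.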
# [13] = molecular target: Cellular tumor antigen p53 (Homo sapiens) (UniProt P04637); test: TOX21_p53_BLA_p3_ratio: Tox21 HCT-116 p53 Agonism Beta-lactamase Assay, Ratio, Phase 3 (AID 2283596)
# Summary of the method: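 Cells were seeded at 4000/well, rested 5 h at 37C, then dosed with DMSO compound solutions (217-fold dilution) for 16 h. CCF4-AM substrate was loaded for 2 h at room temperature, and the 460/530 nm emission ratio was fitted for gain of signal versus DMSO.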
# [14] = molecular target: Cellular tumor antigen p53 (Homo sapiens) (UniProt P04637); test: TOX21_p53_BLA_p5_ratio: Tox21 HCT-116 p53 Agonism Beta-lactamase Assay, Ratio, Phase 5 (AID 2283599)
# Summary of the method: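 Beta-lactamase reporter ratio (blue 460 nm over green 530 nm, 405 nm excitation) after 2 h CCF4-AM loading, in HCT-116 cells exposed 16 h at 37 C to compounds pinned at 217-fold dilution. Increases relative to DMSO baseline scored.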
# [15] = TOX21_p53_BLA_p5_viability: Viability Assessment in the Tox21 HCT-116 p53 Agonism Beta-lactamase Assay, Phase 5 (AID 2283600)
# Summary of the method: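 Workflow: seed 4000 cells per well, wait 5 h, add compounds (DMSO, 217-fold dilution), incubate 16 h, load CCF4-AM 2 h, add CellTiter-Glo, read luminescence after 30 min.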
# [16] = molecular target: Cellular tumor antigen p53 (Homo sapiens) (UniProt P04637); test: TOX21_p53_BLA_p4_ratio: Tox21 HCT-116 p53 Agonism Beta-lactamase Assay, Ratio, Phase 4 (AID 2283601)
# Summary of the method: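 Signal is the blue/green (460nm/530nm) ratio of cleaved versus uncleaved CCF4-AM substrate, read after 2 h substrate loading. Cells were HCT116 carrying the p53-responsive beta-lactamase reporter, dosed 16 h at 37C, 5% CO2; CellTiter-Glo measured in parallel.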
# [17] = ACEA_ER_AUC_viability: ACEA Biosciences xCELLigence Real-Time Cell Analysis on Estrogen Receptor Agonism for Viability (AID 2283782);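 also: hit means loss of impedance signal meaning reduced cell growth or viability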
# Summary of the method: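 Viability endpoint: reduced impedance area under the curve relative to DMSO, recorded by real-time electrode sensing over ~80 h of continuous exposure. Duplicate plates of T47D in hormone-depleted medium; eight concentrations, 1:4 dilutions, 100 uM maximum.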
# [18] = molecular target: rat Corticotropin Releasing Factor Receptor (CRF), Crhr1 (gene 58959) (UniProt P35353); test: NVS_GPCR_rCRF: NovaScreen (NVS) G Protein-Coupled Receptor Assay for rat Corticotropin Releasing Factor Receptor (CRF) (AID 2283300)
# Summary of the method: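 Single-concentration (25 uM, duplicate) radioligand binding on rat cortical membrane preparations, counted by scintillation after 2 h. Activity scored as signal loss relative to DMSO negative control.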
# [19] = TOX21_p53_BLA_p2_viability: Viability Assessment in the Tox21 HCT-116 p53 Agonism Beta-lactamase Assay, Phase 2 (AID 2283591);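 also: compound exposure lasted 16 h at 37 °C; actives lower the ATP signal meaning cytotoxicity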
# Summary of the method: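 Cytotoxicity readout: CellTiter-Glo ATP luminescence, 30 min at room temperature, after the beta-lactamase read. Cells were HCT116 exposed 16 h at 37C to compounds pin-transferred at 217-fold dilution from DMSO stocks.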
# [20] = molecular target: Cellular tumor antigen p53 (Homo sapiens) (UniProt P04637); test: TOX21_p53_BLA_p2_ratio: Tox21 HCT-116 p53 Agonism Beta-lactamase Assay, Ratio, Phase 2 (AID 2283592)
# Summary of the method: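 Plated HCT116 p53-bla cells (4000/well) received compound after 5 h, then 16 h at 37C/5% CO2. CCF4-AM added, 2 h RT. Ratio of 460 to 530 nm emission taken as the p53 reporter signal.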
# [21] = TOX21_p53_BLA_p4_viability: Viability Assessment in the Tox21 HCT-116 p53 Agonism Beta-lactamase Assay, Phase 4 (AID 2283597);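 also: hits lower the luminescence signal meaning cytotoxicity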
# Summary of the method: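 Readout: ATP luminescence (CellTiter-Glo), measured 30 min after reagent addition at RT. The reagent followed a 2 h CCF4-AM incubation, and the cells had been exposed to compound for 16 h at 37C.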
# Chain of Cellular tumor antigen p53 (Homo sapiens) (P04637 whole entry, looked up): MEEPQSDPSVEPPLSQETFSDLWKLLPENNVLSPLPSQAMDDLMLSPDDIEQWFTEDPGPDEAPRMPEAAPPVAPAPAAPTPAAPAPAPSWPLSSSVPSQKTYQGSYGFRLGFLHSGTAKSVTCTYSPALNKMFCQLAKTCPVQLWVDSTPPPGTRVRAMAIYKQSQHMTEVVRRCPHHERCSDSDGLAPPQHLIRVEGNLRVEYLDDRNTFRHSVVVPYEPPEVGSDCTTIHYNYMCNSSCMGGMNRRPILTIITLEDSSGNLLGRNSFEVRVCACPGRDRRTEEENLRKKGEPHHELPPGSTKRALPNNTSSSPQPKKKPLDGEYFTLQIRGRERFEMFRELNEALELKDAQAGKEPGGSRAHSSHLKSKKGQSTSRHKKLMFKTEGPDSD
# Chain of rat Oxytocin Receptor (OXT), Oxtr (gene 25342) (P70536 whole entry, looked up): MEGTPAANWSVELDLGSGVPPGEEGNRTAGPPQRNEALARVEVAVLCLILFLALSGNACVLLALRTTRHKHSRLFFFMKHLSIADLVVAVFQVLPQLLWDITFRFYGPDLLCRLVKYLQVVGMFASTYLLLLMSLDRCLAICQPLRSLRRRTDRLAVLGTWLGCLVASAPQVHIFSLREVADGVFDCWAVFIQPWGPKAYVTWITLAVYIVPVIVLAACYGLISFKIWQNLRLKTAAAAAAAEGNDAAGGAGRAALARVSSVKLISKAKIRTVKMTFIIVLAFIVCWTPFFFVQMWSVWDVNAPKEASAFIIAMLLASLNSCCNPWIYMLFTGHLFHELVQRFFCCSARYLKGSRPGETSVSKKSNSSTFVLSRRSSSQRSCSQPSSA
# Chain of Estrogen receptor (Homo sapiens) (P03372 whole entry, looked up): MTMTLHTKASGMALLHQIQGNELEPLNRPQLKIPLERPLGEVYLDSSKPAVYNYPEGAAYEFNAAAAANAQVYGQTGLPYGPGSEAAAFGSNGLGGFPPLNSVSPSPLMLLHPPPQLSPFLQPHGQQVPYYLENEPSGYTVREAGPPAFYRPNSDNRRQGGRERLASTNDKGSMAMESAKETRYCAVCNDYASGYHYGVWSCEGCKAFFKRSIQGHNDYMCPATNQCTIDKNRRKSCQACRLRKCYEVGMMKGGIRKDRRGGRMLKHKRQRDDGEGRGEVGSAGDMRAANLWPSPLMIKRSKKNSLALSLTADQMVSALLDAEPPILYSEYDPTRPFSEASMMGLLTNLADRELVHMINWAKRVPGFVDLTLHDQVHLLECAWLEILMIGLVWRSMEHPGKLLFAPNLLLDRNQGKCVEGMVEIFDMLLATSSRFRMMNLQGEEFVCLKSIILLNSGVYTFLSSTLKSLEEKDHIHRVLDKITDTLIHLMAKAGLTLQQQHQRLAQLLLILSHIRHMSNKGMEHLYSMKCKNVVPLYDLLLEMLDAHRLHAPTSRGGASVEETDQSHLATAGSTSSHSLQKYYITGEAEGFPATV
# Chain of rat Gamma-Aminobutyric Acid Type A Receptor BDZ, alpha 6 site (GABARa6), Gabra6 (gene 29708) (P30191 whole entry, looked up): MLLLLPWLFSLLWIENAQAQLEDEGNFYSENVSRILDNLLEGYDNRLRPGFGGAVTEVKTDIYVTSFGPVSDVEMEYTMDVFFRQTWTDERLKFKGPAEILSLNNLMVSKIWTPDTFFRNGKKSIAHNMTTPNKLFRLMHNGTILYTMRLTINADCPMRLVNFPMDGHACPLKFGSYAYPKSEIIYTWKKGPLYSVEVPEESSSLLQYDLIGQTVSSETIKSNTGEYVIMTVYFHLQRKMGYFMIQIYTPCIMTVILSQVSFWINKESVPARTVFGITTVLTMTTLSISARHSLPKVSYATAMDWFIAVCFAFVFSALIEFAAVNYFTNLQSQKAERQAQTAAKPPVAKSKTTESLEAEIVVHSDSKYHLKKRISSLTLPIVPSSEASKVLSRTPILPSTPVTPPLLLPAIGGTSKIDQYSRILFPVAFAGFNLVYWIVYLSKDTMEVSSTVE
# Chain of rat Neurotensin Receptor (NTS), Ntsr1 (gene 366274) (P20789 whole entry, looked up): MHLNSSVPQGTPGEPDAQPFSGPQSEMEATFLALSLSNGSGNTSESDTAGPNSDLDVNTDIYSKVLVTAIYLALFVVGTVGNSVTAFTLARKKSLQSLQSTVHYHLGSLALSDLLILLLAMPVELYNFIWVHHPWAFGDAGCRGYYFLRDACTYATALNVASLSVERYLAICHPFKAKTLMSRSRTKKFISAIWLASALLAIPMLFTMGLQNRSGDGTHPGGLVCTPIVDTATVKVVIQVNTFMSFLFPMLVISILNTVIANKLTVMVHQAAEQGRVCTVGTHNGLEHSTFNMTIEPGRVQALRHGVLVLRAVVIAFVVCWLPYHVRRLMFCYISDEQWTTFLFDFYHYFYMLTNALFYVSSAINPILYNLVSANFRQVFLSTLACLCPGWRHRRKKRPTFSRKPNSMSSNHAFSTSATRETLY
# Chain of bovine Gamma-Aminobutyric Acid Type A Receptor BDZ, alpha 1 site (GABARa1), GABRA1 (gene 780973) (P08219 whole entry, looked up): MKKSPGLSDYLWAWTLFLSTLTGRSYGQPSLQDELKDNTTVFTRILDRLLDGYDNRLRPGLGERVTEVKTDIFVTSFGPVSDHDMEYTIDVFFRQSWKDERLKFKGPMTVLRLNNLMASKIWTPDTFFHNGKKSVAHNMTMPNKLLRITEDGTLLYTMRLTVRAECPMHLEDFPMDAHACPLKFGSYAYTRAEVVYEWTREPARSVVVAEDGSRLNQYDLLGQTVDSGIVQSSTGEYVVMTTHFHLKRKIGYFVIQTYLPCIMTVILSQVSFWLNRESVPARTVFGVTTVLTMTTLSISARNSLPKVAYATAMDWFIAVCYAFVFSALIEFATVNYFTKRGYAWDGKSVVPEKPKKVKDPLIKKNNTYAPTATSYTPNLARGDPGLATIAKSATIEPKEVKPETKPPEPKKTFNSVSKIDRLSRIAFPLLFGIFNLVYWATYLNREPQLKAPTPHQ
# Chain of bovine Estrogen Receptor (ER), ESR1 (gene 407238) (P49884 whole entry, looked up): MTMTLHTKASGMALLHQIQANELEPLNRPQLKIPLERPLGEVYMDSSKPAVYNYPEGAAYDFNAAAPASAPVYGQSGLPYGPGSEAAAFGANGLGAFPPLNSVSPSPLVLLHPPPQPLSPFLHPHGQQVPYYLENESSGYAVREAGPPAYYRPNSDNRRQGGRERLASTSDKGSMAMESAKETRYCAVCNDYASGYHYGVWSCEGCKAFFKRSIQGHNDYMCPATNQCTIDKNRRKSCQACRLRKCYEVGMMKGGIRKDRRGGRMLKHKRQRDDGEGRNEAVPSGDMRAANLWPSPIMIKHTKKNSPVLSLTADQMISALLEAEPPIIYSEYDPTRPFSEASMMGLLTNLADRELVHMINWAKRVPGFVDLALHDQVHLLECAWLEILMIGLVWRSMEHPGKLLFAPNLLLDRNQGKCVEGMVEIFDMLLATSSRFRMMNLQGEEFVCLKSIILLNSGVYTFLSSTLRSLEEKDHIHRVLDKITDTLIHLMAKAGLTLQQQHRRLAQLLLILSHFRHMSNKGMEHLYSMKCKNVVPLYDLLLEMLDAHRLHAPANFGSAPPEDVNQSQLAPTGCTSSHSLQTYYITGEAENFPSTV
# Chain of human Neonicotinoid receptor (NNR), CHRNA2 (gene 1135) (Q15822 whole entry, looked up): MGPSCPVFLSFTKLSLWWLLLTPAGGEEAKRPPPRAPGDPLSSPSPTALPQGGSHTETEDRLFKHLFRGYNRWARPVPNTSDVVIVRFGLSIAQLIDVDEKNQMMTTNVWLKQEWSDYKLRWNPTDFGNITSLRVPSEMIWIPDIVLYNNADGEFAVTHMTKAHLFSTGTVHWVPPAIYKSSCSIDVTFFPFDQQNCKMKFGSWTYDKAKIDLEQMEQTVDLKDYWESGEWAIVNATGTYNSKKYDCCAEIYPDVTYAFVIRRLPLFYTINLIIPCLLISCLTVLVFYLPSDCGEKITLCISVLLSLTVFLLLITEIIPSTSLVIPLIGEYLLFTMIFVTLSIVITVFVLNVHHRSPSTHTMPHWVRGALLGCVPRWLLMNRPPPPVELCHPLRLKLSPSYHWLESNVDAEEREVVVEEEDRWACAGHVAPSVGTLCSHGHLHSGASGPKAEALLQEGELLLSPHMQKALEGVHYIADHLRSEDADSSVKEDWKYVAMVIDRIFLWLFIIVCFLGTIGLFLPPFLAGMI
# Chain of rat Corticotropin Releasing Factor Receptor (CRF), Crhr1 (gene 58959) (P35353 whole entry, looked up): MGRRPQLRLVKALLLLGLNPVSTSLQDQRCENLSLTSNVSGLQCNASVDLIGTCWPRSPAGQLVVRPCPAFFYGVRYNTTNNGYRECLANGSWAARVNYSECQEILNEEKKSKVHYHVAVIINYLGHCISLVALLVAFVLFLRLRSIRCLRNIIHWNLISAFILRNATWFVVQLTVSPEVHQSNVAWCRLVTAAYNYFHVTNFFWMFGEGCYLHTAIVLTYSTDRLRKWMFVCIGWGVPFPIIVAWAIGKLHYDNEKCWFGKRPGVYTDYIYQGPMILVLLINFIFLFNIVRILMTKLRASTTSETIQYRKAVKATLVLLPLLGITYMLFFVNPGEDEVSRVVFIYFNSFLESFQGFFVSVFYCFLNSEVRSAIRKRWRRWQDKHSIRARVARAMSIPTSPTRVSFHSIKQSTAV
# Chain of mouse Estrogen Receptor alpha (Era), Esr1 (gene 13982) (P19785 whole entry, looked up): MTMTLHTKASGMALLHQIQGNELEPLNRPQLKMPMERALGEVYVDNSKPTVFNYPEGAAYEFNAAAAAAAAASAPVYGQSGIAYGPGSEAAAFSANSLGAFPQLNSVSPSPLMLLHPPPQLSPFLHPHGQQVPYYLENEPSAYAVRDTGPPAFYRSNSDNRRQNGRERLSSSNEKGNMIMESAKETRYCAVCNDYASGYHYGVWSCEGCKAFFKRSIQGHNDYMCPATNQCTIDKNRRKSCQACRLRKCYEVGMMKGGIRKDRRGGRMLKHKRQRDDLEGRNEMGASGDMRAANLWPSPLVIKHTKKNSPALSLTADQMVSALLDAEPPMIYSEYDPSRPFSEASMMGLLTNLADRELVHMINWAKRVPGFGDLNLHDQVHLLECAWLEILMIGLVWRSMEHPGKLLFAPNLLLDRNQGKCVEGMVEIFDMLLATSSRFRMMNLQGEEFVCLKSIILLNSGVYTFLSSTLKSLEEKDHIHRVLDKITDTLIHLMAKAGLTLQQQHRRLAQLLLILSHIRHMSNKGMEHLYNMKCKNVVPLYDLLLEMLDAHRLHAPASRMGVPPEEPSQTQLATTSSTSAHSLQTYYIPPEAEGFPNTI
smiles,measurement,setting,value
CCC(C)(C)C1CCC(O)CC1 (configuration not stated),outcome,[1],inactive
CC(C)C(=O)Nc1ccc([N+](=O)[O-])c(C(F)(F)F)c1,outcome,[2],inactive
Cc1cccc(C)c1[N+](=O)[O-],outcome,[3],inactive
C#C[C@]1(O)CC[C@H]2[C@@H]3CCC4=CC(=O)CC[C@@H]4[C@H]3CC[C@@]21CC,AC50,[4],2.23 µM (active)
same,outcome,[1],inactive
C[C@@H](Oc1ccc(CNC(=O)c2cccnc2Oc2ccc3c(c2)OCO3)c(F)c1)C(=O)O,outcome,[5],inactive
NC(=O)N1c2ccccc2C=Cc2ccccc21,outcome,[4],inactive
same,outcome,[3],inactive
Cc1c(-c2cccnc2)c2ccccc2n1CCCCC(=O)O,outcome,[3],inactive
CCCCCCCCCCCCCCCS(=O)(=O)Oc1ccccc1,outcome,[5],inactive
C1=CCCC=CCCC=CCC1,outcome,[4],inactive
COc1cc(S(=O)(=O)O)c(C)cc1N=Nc1c(O)ccc2cc(S(=O)(=O)O)ccc12,AC50,[6],16.8 µM (active)
same,AC50,[7],16.7 µM (active)
Cc1nccn1-c1ccc(Sc2cccc(C3(C(N)=O)CCOCC3)c2)cc1,outcome,[5],inactive
Cn1cnc2c1c(=O)[nH]c(=O)n2C,AC50,[7],15.4 µM (active)
NC(N)=O,outcome,[8],inactive
CC=Cc1ccc(OCC)c(O)c1,outcome,[3],inactive
COP(=O)(OC)Oc1ccc([N+](=O)[O-])cc1,outcome,[9],inactive
same,outcome,[10],inactive
same,outcome,[11],inactive
same,outcome,[12],inactive
same,outcome,[13],inactive
same,outcome,[14],inactive
same,outcome,[15],inactive
same,outcome,[16],inactive
same,outcome,[17],inactive
C=CC(=O)OCCCCO,outcome,[9],inactive
same,outcome,[10],inactive
CC(C)COC(=O)CCCCC(=O)OCC(C)C,outcome,[5],inactive
COc1ccc(N)cc1N,outcome,[9],inactive
CCCCc1ccc2c(n1)[C@@H](c1ccc(OC)cc1C[C@H](C)C(=O)O)[C@H](C(=O)O)[C@H]2c1ccc2c(c1)OCO2,outcome,[4],inactive
CCCCOC(=O)CCCCCCCCC(=O)OCCCC,outcome,[8],inactive
CN(C)CCCN(C)CCCN(C)C,outcome,[5],inactive
CCOC(=O)COc1ccc2c(c1)CC(NCC(O)c1cccc(Cl)c1)CC2 (configuration not stated),outcome,[8],inactive
CC[C@@H]1C[C@H](N(Cc2cc(C(F)(F)F)cc(C(F)(F)F)c2)C(C)=O)c2cc(C(F)(F)F)ccc2N1C(=O)OC(C)C,outcome,[5],inactive
NC(=Nc1ccccc1)Nc1ccccc1,AC50,[4],21.8 µM (active)
COCCOCCOCCOC,outcome,[18],inactive
COC(=O)c1ccc(I)cc1S(=O)(=O)NC(=O)Nc1nc(C)nc(OC)n1,outcome,[6],inactive
[Hg+2].[I-].[I-],outcome,[9],inactive
same,outcome,[10],inactive
same,AC50,[19],35.4 µM (active)
same,AC50,[20],54.2 µM (active)
same,AC50,[12],70.1 µM (active)
same,AC50,[13],72.1 µM (active)
same,AC50,[21],18.4 µM (active)
same,AC50,[14],73.7 µM (active)
same,AC50,[15],57.5 µM (active)
same,AC50,[16],33 µM (active)
CS(=O)(=O)c1ccc(C2=C(c3ccccc3)C(=O)OC2)cc1,outcome,[3],inactive
Cc1ccc(C(C)C)c(O)c1,outcome,[3],inactive
NC(=O)Cn1c(=O)cc(CCN2CCN(c3nccc4sccc34)CC2)c2ccc(F)cc21,AC50,[4],4.48 µM (active)
CCCC(=O)OCCC(C)C,outcome,[5],inactive
CCOc1ccc2[nH]cc(C(=O)NCc3ccccc3)c(=O)c2n1,outcome,[4],inactive
same,AC50,[3],0.215 µM (active)
CCOP(=O)(Sc1ccccc1)Sc1ccccc1,outcome,[9],inactive
same,outcome,[10],inactive
Cn1cnc([N+](=O)[O-])c1Sc1ncnc2nc[nH]c12,outcome,[4],inactive
CNCc1ccc(NC(=O)c2c[nH]c3c2C(=O)CCC3)cc1,outcome,[5],inactive
same,AC50,[4],0.0626 µM (active)
O=C1OC(=O)C2C3C=CC(C3)C12 (configuration not stated),outcome,[8],inactive
COC(=O)c1ccccc1C(=O)O,outcome,[6],inactive
O=c1n(CC2CO2)c(=O)n(CC2CO2)c(=O)n1CC1CO1 (configuration not stated),outcome,[3],inactive
